# Results taken from the supplement of paper PMC6897291.
# Counter-ions that a name gives are not always drawn.
# Tests used:
# U-2932 [1] = assay: growth inhibition by drug alone (1 - RLU/untreated control) (fraction); higher = stronger inhibition; settings: 177Lu-lilotomab satetraxetan 0 ug/ml
# In short: (§1)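 Growth inhibition was calculated from RealTime-Glo RLU against untreated no-drug wells. Values equal 1 − RLU/mean of 48 untreated no-drug wells per plate, read daily from day 3 after 1 h at 37°C. RIVA and U-2932 cells, with or without 18 h pretreatment by a radiolabelled anti-CD37 antibody conjugate (~600 MBq/mg; 0.5 µg/ml RIVA, 1 µg/ml U-2932), were washed and plated at 3,000 cells/well on compound-printed plates at 10/100 nM (RIVA) or 10/1,000 nM (U-2932).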
# RIVA [2] = assay: as above; settings: 177Lu-lilotomab satetraxetan 0 ug/ml
# In short: as §1
# U-2932 [3] = assay: growth inhibition by drug plus 177Lu-lilotomab satetraxetan (1 - RLU/untreated control) (fraction); higher = stronger inhibition; settings: 177Lu-lilotomab satetraxetan 1 ug/ml
# In short: as §1
# RIVA [4] = assay: as above; settings: 177Lu-lilotomab satetraxetan 0.5 ug/ml
# In short: as §1
Compound,"growth inhibition by drug alone (U-2932 [1]; 10 nM, time (day): 3)","growth inhibition by drug alone (U-2932 [1]; 10 nM, time (day): 4)","growth inhibition by drug alone (U-2932 [1]; 10 nM, time (day): 5)","growth inhibition by drug alone (U-2932 [1]; 10 nM, time (day): 6)","growth inhibition by drug alone (U-2932 [1]; 1000 nM, time (day): 3)","growth inhibition by drug alone (U-2932 [1]; 1000 nM, time (day): 4)","growth inhibition by drug alone (U-2932 [1]; 1000 nM, time (day): 5)","growth inhibition by drug alone (U-2932 [1]; 1000 nM, time (day): 6)","growth inhibition by drug alone (RIVA [2]; 10 nM, time (day): 3)","growth inhibition by drug alone (RIVA [2]; 10 nM, time (day): 4)","growth inhibition by drug alone (RIVA [2]; 10 nM, time (day): 5)","growth inhibition by drug alone (RIVA [2]; 10 nM, time (day): 6)","growth inhibition by drug alone (RIVA [2]; 100 nM, time (day): 3)","growth inhibition by drug alone (RIVA [2]; 100 nM, time (day): 4)","growth inhibition by drug alone (RIVA [2]; 100 nM, time (day): 5)","growth inhibition by drug alone (RIVA [2]; 100 nM, time (day): 6)","growth inhibition by drug plus 177Lu-lilotomab satetraxetan (U-2932 [3]; 10 nM, time (day): 3)","growth inhibition by drug plus 177Lu-lilotomab satetraxetan (U-2932 [3]; 10 nM, time (day): 4)","growth inhibition by drug plus 177Lu-lilotomab satetraxetan (U-2932 [3]; 10 nM, time (day): 5)","growth inhibition by drug plus 177Lu-lilotomab satetraxetan (U-2932 [3]; 10 nM, time (day): 6)","growth inhibition by drug plus 177Lu-lilotomab satetraxetan (U-2932 [3]; 1000 nM, time (day): 3)","growth inhibition by drug plus 177Lu-lilotomab satetraxetan (U-2932 [3]; 1000 nM, time (day): 4)","growth inhibition by drug plus 177Lu-lilotomab satetraxetan (U-2932 [3]; 1000 nM, time (day): 5)","growth inhibition by drug plus 177Lu-lilotomab satetraxetan (U-2932 [3]; 1000 nM, time (day): 6)","growth inhibition by drug plus 177Lu-lilotomab satetraxetan (RIVA [4]; 10 nM, time (day): 3)","growth inhibition by drug plus 177Lu-lilotomab satetraxetan (RIVA [4]; 10 nM, time (day): 4)","growth inhibition by drug plus 177Lu-lilotomab satetraxetan (RIVA [4]; 10 nM, time (day): 5)","growth inhibition by drug plus 177Lu-lilotomab satetraxetan (RIVA [4]; 10 nM, time (day): 6)","growth inhibition by drug plus 177Lu-lilotomab satetraxetan (RIVA [4]; 100 nM, time (day): 3)","growth inhibition by drug plus 177Lu-lilotomab satetraxetan (RIVA [4]; 100 nM, time (day): 4)","growth inhibition by drug plus 177Lu-lilotomab satetraxetan (RIVA [4]; 100 nM, time (day): 5)","growth inhibition by drug plus 177Lu-lilotomab satetraxetan (RIVA [4]; 100 nM, time (day): 6)"
COc1cc2/c(=N/c3ccc(Br)cc3F)nc[nH]c2cc1OCC1CCN(C)CC1 [Vandetanib (Zactima)],-0.05,-0.0325,-0.0228,0.016,-0.236,-0.171,-0.167,-0.12,-0.203,-0.201,-0.23,-0.529,-0.273,-0.353,-0.318,-0.441,-0.0662,-0.0404,-0.009,0.0527,-0.276,-0.164,-0.119,-0.041,0.331,0.49,0.516,0.535,0.268,0.377,0.373,0.355
CS(=O)(=O)N1CCN(Cc2cc3nc(-c4cccc5[nH]ncc45)nc(N4CCOCC4)c3s2)CC1,-0.0712,-0.0515,-0.0456,0.0469,0.69,0.786,0.802,0.82,-0.0821,-0.12,-0.138,-0.212,0.604,0.409,0.327,0.221,-0.0212,-0.0112,0.0169,0.184,0.81,0.875,0.897,0.913,0.351,0.467,0.488,0.493,0.532,0.5,0.486,0.45
C[C@@H]1CN(CC(=O)Nc2ccc3c(c2)Cc2cccc(-c4cc(=O)cc(N5CCOCC5)o4)c2S3)C[C@H](C)O1,0.00343,-0.0228,-0.128,-0.257,-0.073,-0.0366,-0.0776,-0.17,-0.0136,-0.0829,-0.153,-0.417,-0.282,-0.285,-0.284,-0.465,-0.0592,-0.0257,-0.0361,-0.0183,-0.0688,0.0229,0.0334,0.0421,,,,,,,,
Oc1ccc(Nc2nc(-c3ccc(Cl)cc3)cs2)cc1,0.0714,0.0415,-0.0308,-0.079,0.00763,0.0746,-0.00976,-0.13,-0.021,-0.0647,-0.176,-0.522,-0.28,-0.263,-0.403,-0.57,-0.0159,0.00418,0.0159,-0.00943,0.0757,0.243,0.237,0.277,0.383,0.501,0.516,0.539,0.158,0.298,0.304,0.293
CC(=O)O[C@H]1C(=O)[C@@]2(C)[C@H]([C@H](OC(=O)c3ccccc3)[C@]3(O)C[C@H](OC(=O)[C@H](O)[C@@H](NC(=O)c4ccccc4)c4ccccc4)C(C)=C1C3(C)C)[C@]1(OC(C)=O)CO[C@@H]1C[C@@H]2O [Paclitaxel (Taxol)],0.806,0.808,0.794,0.778,0.955,0.969,0.977,0.983,0.943,0.957,0.965,0.967,0.949,0.962,0.969,0.972,0.818,0.846,0.866,0.883,0.955,0.97,0.979,0.986,0.961,0.977,0.983,0.986,0.968,0.979,0.984,0.986
Oc1cccc(-c2nc(N3CCOCC3)c3oc4ncccc4c3n2)c1,0.191,0.128,-0.0145,-0.0687,0.836,0.879,0.891,0.894,0.135,0.0735,0.0557,-0.0131,0.762,0.695,0.667,0.585,0.125,0.138,0.171,0.231,0.633,0.625,0.627,0.655,0.54,0.556,0.562,0.572,0.837,0.831,0.827,0.824
O=NN(CCCl)C(=O)NC1CCCCC1 [Lomustine (CeeNU)],0.0125,-0.0069,-0.0761,-0.178,-0.00465,0.00866,-0.0378,0.00712,-0.055,-0.0849,-0.137,-0.324,-0.313,-0.232,-0.254,-0.408,0.00156,0.0498,0.0878,0.11,-0.00262,0.0596,0.0893,0.149,,,,,,,,
OCCn1cc(-c2cnc3nnn(Cc4ccc5ncccc5c4)c3n2)cn1,0.0403,0.00489,-0.0584,-0.156,-0.178,-0.0659,-0.175,-0.214,0.0383,0.00592,-0.0414,-0.165,-0.319,-0.278,-0.299,-0.402,-0.0346,0.043,0.0857,0.105,0.0296,0.08,0.0788,0.176,0.521,0.575,0.599,0.603,0.384,0.474,0.467,0.46
O=c1oc2c(O)c(O)cc3c(=O)oc4c(O)c(O)cc1c4c23 [Ellagic acid],-0.0386,-0.0333,-0.0157,0.0286,-0.0768,-0.0331,-0.0763,-0.143,-0.12,-0.115,-0.166,-0.332,-0.107,-0.127,-0.152,-0.219,-0.0253,-0.00558,0.0162,0.137,-0.104,-0.00651,0.0116,0.067,,,,,,,,
CCCS(=O)(=O)Nc1ccc(F)c(C(=O)c2c[nH]c3ncc(-c4ccc(Cl)cc4)cc23)c1F [Vemurafenib (PLX4032)],0.026,-4.15e-06,-0.0629,-0.147,-0.152,-0.0928,-0.16,-0.291,-0.0219,-0.0744,-0.165,-0.55,-0.231,-0.206,-0.219,-0.345,-0.0121,0.00305,0.0511,0.0873,-0.143,-0.047,-0.0561,0.06,0.42,0.546,0.561,0.576,0.432,0.531,0.539,0.524
C#CCN(C)CC1=Cc2ccccc2Oc2ccccc21,0.0712,0.0296,-0.0381,-0.0948,0.056,0.0596,0.000991,0.0366,-0.0236,-0.0211,-0.0438,-0.145,-0.121,-0.0828,-0.112,-0.138,0.0301,0.075,0.128,0.198,0.0289,0.0839,0.129,0.233,,,,,,,,
CNC(=O)c1cc(Oc2ccc(NC(=O)Nc3cc(C(C)(C)C)nn3-c3ccc4ncccc4c3)c(F)c2)ccn1 [DCC-2036 (Rebastinib)],0.0874,0.0635,0.096,-0.234,0.0869,0.114,0.104,0.0187,-0.0575,0.00723,-0.0883,-0.395,-0.428,-0.203,-0.231,-0.405,0.0343,0.0699,0.117,0.132,0.0878,0.127,0.208,0.293,,,,,,,,
CC(=O)[C@]1(O)Cc2c(O)c3c(c(O)c2[C@@H](O[C@H]2C[C@H](N)[C@H](O)[C@H](C)O2)C1)C(=O)c1ccccc1C3=O [Idarubicin HCl],0.517,0.599,0.684,0.751,0.962,0.973,0.977,0.98,0.685,0.744,0.786,0.827,0.781,0.825,0.851,0.883,0.584,0.712,0.817,0.881,0.972,0.979,0.981,0.985,0.924,0.947,0.964,0.971,0.831,0.89,0.913,0.939
O=C1c2ccccc2-c2nc3nonc3nc21,0.122,0.0829,-0.0474,-0.0365,0.144,0.236,0.193,0.28,-0.0244,-0.0693,-0.283,-0.811,-0.571,-0.488,-0.554,-0.831,0.0325,0.0601,0.0603,0.0121,0.496,0.527,0.536,0.582,0.417,0.519,0.528,0.542,0.116,0.288,0.31,0.332
CCC(CC)CC1(C(=O)Nc2ccccc2SC(=O)C(C)C)CCCCC1,0.0325,0.00234,0.00914,0.0506,-0.0537,-0.0604,-0.0741,-0.00871,-0.0908,-0.101,-0.128,-0.174,-0.0374,-0.15,-0.166,-0.178,0.00638,0.0745,0.111,0.2,-0.0639,-0.00533,0.0344,0.206,0.496,0.541,0.564,0.567,0.369,0.456,0.462,0.476
S=C(NCc1ccc2c(c1)OCO2)N1CCN(c2ncnc3c2oc2ccccc23)CC1 [Amuvatinib (MP-470)],0.138,0.0926,-0.0674,-0.0914,0.459,0.471,0.474,0.434,0.0683,0.0587,0.0228,-0.162,0.05,0.0617,0.0713,0.0541,0.0425,0.101,0.162,0.177,0.465,0.477,0.498,0.561,0.627,0.668,0.684,0.68,0.641,0.642,0.661,0.677
